PubChem BioAssay (EPA / NIEHS)
A structure can be active in one record and inactive in another. Active and inactive are the calls of the source. The calls were made as follows: active = hit-call score of the fitted dose curve at least 0.9, where 1 is the maximum; inactive = score below 0.9.

What was measured:
[1] = APR_HepG2_CellLoss_72hr: Apredica 72-hour HepG2 Assay for Cell Loss (AID 2282915); conditions: high-content imaging
Method in brief: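 Cell number comes from Hoechst 33342-labelled nuclei, imaged at 20x after 3.7% formaldehyde fixation. Dosing was 0.39–200 uM, ten concentrations in duplicate, 0.5% DMSO final, for 72 h. Bidirectional fit relative to DMSO baseline.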

[2] = APR_HepG2_P-H2AX_72hr: Apredica 72-hour HepG2 Assay for H2AX Phosphorylation (AID 2282916); conditions: imaging, actives raise or lower the signal;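 also: phospho-histone H2A.x immunostain intensity per cell marking DNA damage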
Method in brief: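 Following 72 hr treatment with 0.39–200 uM compound, HepG2 cells were formaldehyde-fixed, permeabilized and stained for phospho-H2A.x; signal was measured by high-content imaging and fitted bidirectionally against DMSO controls.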

[3] = APR_HepG2_MitoMembPot_72hr: Apredica 72-hour HepG2 Assay for Mitochondrial Membrane Potential (AID 2282917); conditions: imaging, actives raise or lower the signal
Method in brief: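 Membrane potential read by MitoTracker Red CMXRos (250 nM, 30 min, pre-fixation) fluorescence imaging of HepG2 after 72 hr exposure. Ten concentrations, 0.39–200 uM, duplicate wells, 0.5% DMSO; fitted in both directions against DMSO baseline.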

[4] = APR_HepG2_MicrotubuleCSK_72hr: Apredica 72-hour HepG2 Assay for Microtubule CSK Stabilty (AID 2282919); conditions: HepG2 microtubule cytoskeleton, high-content imaging, actives raise or lower the signal
Method in brief: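 Read-out is tubulin fluorescence intensity from high-content imaging of HepG2 cells, with nuclei identified by Hoechst 33342. Treatment lasts 72 h at 0.39–200 uM, and curves are fitted bidirectionally against the DMSO negative control.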

[5] = APR_HepG2_P-H2AX_24hr: Apredica 24-hour HepG2 Assay for H2AX Phosphorylation (AID 2282920); conditions: high-content imaging, actives raise or lower the signal
Method in brief: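 HepG2 cells dosed 24 h at 0.39–200 uM (10 points, duplicate, 0.5% DMSO final). Formaldehyde-fixed and permeabilized, then immunostained for phospho-H2A.x with Hoechst. Fluorescence quantified by high-content imaging, fitted bidirectionally versus DMSO.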

[6] = APR_HepG2_StressKinase_72hr: Apredica 72-hour HepG2 Assay for Stress Kinase (AID 2282921); conditions: HepG2 stress kinase (phospho-c-Jun) imaging, actives raise or lower the signal
Method in brief: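 Fluorescence intensity of Cy3-tagged anti-phospho-c-Jun antibody, quantified per cell from Hoechst-defined nuclei across six images per well, served as the read-out following 72 h exposure (0.39–200 uM, 0.5% v/v DMSO).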

[7] = APR_HepG2_p53Act_72hr: Apredica 72-hour HepG2 Assay for p53 Activation (AID 2282923); conditions: high-content imaging, actives raise or lower the signal;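 also: average cellular p53 protein immunofluorescence intensity in HepG2 cells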
Method in brief: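 HepG2 monolayers receive test compounds in duplicate at ten concentrations (0.39 through 200 uM) for 72 hr. They are then formaldehyde-fixed, antibody-labelled for p53, Hoechst-stained and imaged, with activity fitted bidirectionally versus DMSO.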

[8] = APR_HepG2_NuclearSize_72hr: Apredica 72-hour HepG2 Assay for Nuclear Size (AID 2282925); conditions: high-content imaging, actives raise or lower the signal
Method in brief: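 HepG2; cpd 0.39–200 uM, 10 conc, duplicate; 72 h; DMSO 0.5% v/v; fix 3.7% formaldehyde 30 min RT; Triton permeabilization; Hoechst 2 ug/mL; HCS imaging 20x; nuclear diameter; gain/loss fit vs DMSO.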

[9] = ATG_CRE_CIS: Attagene CIS-FACTORIAL HepG2 Assay for human cAMP Responsive Element (CRE) binding protein 3 (AID 2282926); conditions: HepG2 CRE cis-reporter, Attagene multiplexed mRNA; actives raise or lower the signal
Method in brief: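 HepG2 cells transiently transfected with cis-element-driven multiple reporter transcription units; CRE reporter mRNA measured 24 h after dosing by RT-PCR, 6-FAM labelling, HpaI digestion and capillary electrophoresis. Bidirectional fit versus DMSO baseline.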

[10] = target: CCAAT/enhancer-binding protein beta (Homo sapiens) (UniProt P17676); assay: ATG_C_EBP_CIS: Attagene CIS-FACTORIAL HepG2 Assay for human CCAAT/Enhancer Binding Protein (C/EBP) beta (AID 2282927); conditions: HepG2 Attagene cis-factorial transcription factor reporter; actives raise or lower the signal
Sequence of CCAAT/enhancer-binding protein beta (Homo sapiens) (P17676 whole entry, looked up, the tested form may be a part): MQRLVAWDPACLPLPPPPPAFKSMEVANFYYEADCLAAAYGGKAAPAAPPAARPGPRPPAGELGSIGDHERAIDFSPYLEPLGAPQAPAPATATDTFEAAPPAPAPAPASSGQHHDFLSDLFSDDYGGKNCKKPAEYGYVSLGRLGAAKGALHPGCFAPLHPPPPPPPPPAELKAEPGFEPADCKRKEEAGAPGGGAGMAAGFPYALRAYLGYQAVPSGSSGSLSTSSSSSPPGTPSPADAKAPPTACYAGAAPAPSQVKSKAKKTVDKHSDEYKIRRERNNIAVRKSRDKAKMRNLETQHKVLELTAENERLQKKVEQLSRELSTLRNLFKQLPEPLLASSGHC
Method in brief: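 Endogenous C/EBPb-driven reporter transcripts measured in transfected human HepG2 cells at 24 h via RT-PCR and capillary electrophoresis of labelled fragments. Activity fitted in both directions relative to DMSO baseline.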

[11] = ATG_CMV_CIS: Attagene CIS-FACTORIAL HepG2 Assay for human CMV (Internal Marker) (AID 2282928); conditions: HepG2 CMV promoter reporter, transcription factor profiling; actives raise or lower the signal;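 also: endpoint acts as a background internal control marker rather than a target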
Method in brief: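 Endogenous transcription factor activity read in HepG2 via transfected cis-promoter reporter units. After 24 h dosing, reporter mRNA measured by RT-PCR/capillary electrophoresis; gain or loss of signal fit relative to DMSO.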

[12] = ATG_DR4_LXR_CIS: Attagene CIS-FACTORIAL HepG2 Assay for human Liver X Receptor (LXR), DR4 submotif (AID 2282929); conditions: HepG2 Attagene DR4 cis-reporter, mRNA transcription; actives raise or lower the signal
Method in brief: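 The endpoint is DR4-element-driven reporter transcripts after 24 h chemical exposure of transfected HepG2 cells. These were measured via RT-PCR and capillary electrophoresis, and gain or loss of signal was fitted relative to DMSO controls.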

[13] = ATG_AP_1_CIS: Attagene CIS-FACTORIAL HepG2 Assay for human Activator Protein 1 (AP-1) (AID 2282931); conditions: HepG2 Attagene cis-factorial AP-1 reporter mRNA; actives raise or lower the signal
Method in brief: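 Readout is reporter transcript level from endogenous transcription factor activity, quantified by RT-PCR with fluorescent primer extension and capillary electrophoresis. Transiently transfected HepG2 cells, 24 h exposure. Curves fitted both directions versus DMSO.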

[14] = ATG_AP_2_CIS: Attagene CIS-FACTORIAL HepG2 Assay for human Activator Protein 2 (AP-2) (AID 2282932); conditions: HepG2 AP-2 cis-reporter, Attagene transcription factor profiling; actives raise or lower the signal
Method in brief: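 Step one: transient transfection of HepG2 with reporter transcription units. Step two: 24 h chemical exposure. Step three: RNA extraction, RT-PCR, labelled fragment analysis by capillary electrophoresis; DMSO serves as baseline.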

[15] = ATG_BRE_CIS: Attagene CIS-FACTORIAL HepG2 Assay for human Bone Morphogenetic Protein (BMP) Response Element (BRE) (AID 2282933); conditions: HepG2 BMP response element reporter, Attagene transcription factor profiling; actives raise or lower the signal
Method in brief: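 HepG2 cells transiently transfected with CIS reporter units (endogenous TF activity, BMP response element), dosed 24 h. Reporter mRNA quantified by RT-PCR, fluorescent labelling and capillary electrophoresis; bidirectional fit vs DMSO baseline.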

[16] = target: Aryl hydrocarbon receptor (Homo sapiens) (UniProt P35869); assay: ATG_Ahr_CIS: Attagene CIS-FACTORIAL HepG2 Assay for human Aryl Hydrocarbon Receptor (Ahr) (AID 2282930); conditions: HepG2 AhR cis-factorial reporter transcription; actives raise or lower the signal
Sequence of Aryl hydrocarbon receptor (Homo sapiens) (P35869 whole entry, looked up): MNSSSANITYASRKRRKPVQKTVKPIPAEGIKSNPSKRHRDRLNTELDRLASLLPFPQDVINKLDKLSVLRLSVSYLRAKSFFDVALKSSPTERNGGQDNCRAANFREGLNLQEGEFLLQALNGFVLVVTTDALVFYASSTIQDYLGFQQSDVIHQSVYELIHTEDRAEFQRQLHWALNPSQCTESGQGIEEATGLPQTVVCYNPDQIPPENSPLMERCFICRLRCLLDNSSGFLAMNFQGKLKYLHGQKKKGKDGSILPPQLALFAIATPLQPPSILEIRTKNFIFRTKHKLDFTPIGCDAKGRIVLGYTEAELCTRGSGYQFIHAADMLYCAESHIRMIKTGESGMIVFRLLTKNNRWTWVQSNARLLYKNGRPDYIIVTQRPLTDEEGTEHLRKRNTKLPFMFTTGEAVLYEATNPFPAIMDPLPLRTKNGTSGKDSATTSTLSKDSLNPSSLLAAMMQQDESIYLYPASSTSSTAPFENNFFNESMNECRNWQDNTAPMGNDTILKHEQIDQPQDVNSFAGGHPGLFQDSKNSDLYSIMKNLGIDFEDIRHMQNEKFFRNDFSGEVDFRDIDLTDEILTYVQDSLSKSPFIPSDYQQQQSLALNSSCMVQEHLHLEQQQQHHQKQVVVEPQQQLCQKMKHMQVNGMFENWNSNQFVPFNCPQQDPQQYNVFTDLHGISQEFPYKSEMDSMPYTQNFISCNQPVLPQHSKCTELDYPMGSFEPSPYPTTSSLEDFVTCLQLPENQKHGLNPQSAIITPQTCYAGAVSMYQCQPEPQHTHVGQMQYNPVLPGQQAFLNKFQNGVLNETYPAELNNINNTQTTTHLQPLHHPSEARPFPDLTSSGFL
Method in brief: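 Reporter mRNA levels, quantified by RT-PCR and fluorescent capillary electrophoresis, reflect endogenous AhR transcriptional activity in HepG2 cells carrying transfected cis-promoter reporter constructs. Readout at 24 h post-dose; gain or loss fitted against DMSO baseline.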

[17] = target: Retinoic acid receptor alpha (Homo sapiens) (UniProt P10276); assay: ATG_DR5_RAR_CIS: Attagene CIS-FACTORIAL HepG2 Assay for human Retinoic Acid Receptor Alpha (RARE), DR5 submotif (AID 2282934); conditions: HepG2 Attagene cis-factorial RARE DR5 reporter, mRNA; actives raise or lower the signal;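 as to AC50: reporter responds to endogenous RAR alpha beta and gamma in HepG2 not RARA alone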
Sequence of Retinoic acid receptor alpha (Homo sapiens) (P10276 whole entry, looked up): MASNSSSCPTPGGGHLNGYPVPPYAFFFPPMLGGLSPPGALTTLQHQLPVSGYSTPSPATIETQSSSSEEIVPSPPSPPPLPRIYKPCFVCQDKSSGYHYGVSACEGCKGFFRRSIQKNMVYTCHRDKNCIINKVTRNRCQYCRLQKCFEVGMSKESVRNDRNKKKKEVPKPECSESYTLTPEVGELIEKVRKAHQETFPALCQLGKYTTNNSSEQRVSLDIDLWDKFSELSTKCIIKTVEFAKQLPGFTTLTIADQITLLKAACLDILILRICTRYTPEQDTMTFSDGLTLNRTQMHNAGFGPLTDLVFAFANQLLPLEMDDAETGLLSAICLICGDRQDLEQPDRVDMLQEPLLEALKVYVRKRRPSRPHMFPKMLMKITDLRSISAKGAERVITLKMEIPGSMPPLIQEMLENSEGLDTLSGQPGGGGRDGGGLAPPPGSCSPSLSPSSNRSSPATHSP
Method in brief: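 Reporter transcripts from a DR5-regulated unit, measured via RT-PCR plus capillary electrophoresis, reflect endogenous RAR activity in transiently transfected human HepG2 liver cells. Exposure lasted 24 h; gain or loss of signal scored against DMSO.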

Measured: AC50

O=P1(N(CCCl)CCCl)NCCCO1 (stereo not drawn)
not listed: [16] | [17]
inactive: all other assays above

CCCCN(CCCC)N=O
not listed: [16] | [17]
inactive: all other assays above

COCCOCCO
not listed: [7]
inactive: all other assays above

Cc1ccc(N)cc1N
active: [16] 5.24 µM
not listed: [17]
inactive: all other assays above

c1ccc(OP(Oc2ccccc2)Oc2ccccc2)cc1
not listed: [16] | [17]
inactive: all other assays above

CC(C)(C)OOC(C)(C)C
not listed: [17]
inactive: all other assays above

OCC1CO1 (stereo not drawn)
not listed: [17]
inactive: all other assays above

c1cc2c3c(cccc3c1)CC2
not listed: [3] | [4] | [16]
inactive: all other assays above

Cc1ccc2c(c1N)C(=O)c1ccccc1C2=O
active: [16] 4.15 µM | [13] 150 µM
inactive: [9] | [10] | [11] | [12] | [14] | [15] | [17]

N#Cc1c(-c2ccc(Cl)cc2)[nH]c(C(F)(F)F)c1Br
inactive: [12] | [14] | [17]
active: [9] 0.019 µM | [10] 0.0342 µM | [11] 3.01 µM | [16] 0.0823 µM | [13] 0.0823 µM | [15] 8.08 µM

Oc1ccccc1Br
inactive: [9] | [10] | [11] | [12] | [16] | [13] | [14] | [15] | [17]

OCC(F)(F)OC(F)(F)C(F)(F)OC(F)(F)CO
inactive: [9] | [10] | [11] | [12] | [16] | [13] | [14] | [15] | [17]

CC(O)C(F)(F)C(F)(F)F (stereo not drawn)
inactive: [9] | [10] | [11] | [12] | [16] | [13] | [14] | [15] | [17]

CO/N=C(/C(=O)OC)c1ccccc1COc1ccccc1C
active: [11] 23.2 µM | [16] 22.9 µM | [13] 8.54 µM | [15] 27.7 µM | [17] 5.62 µM
inactive: [9] | [10] | [12] | [14]

Nc1ccc([N+](=O)[O-])cc1Cl
inactive: [9] | [10] | [11] | [12] | [16] | [13] | [14] | [15] | [17]

CCOP(=S)(OCC)SCn1nnc2ccccc2c1=O
active: [12] 64.7 µM | [15] 173 µM
inactive: [9] | [10] | [11] | [16] | [13] | [14] | [17]

OCC(F)(F)OC(F)(F)C(F)(F)OC(F)(F)C(F)(F)OC(F)(F)CO
active: [9] 35.5 µM
inactive: [10] | [11] | [12] | [16] | [13] | [14] | [15] | [17]

OCC(F)(F)OC(F)(F)C(F)(F)OC(F)(F)C(F)(F)OC(F)(F)F
inactive: [9] | [10] | [11] | [12] | [13] | [14] | [15] | [17]
active: [12] 80.8 µM

CCCCc1ccc(O)cc1
active: [11] 71.4 µM | [13] 148 µM
inactive: [9] | [10] | [12] | [16] | [14] | [15] | [17]

O=P(OCC(Br)CBr)(OCC(Br)CBr)OCC(Br)CBr (stereo not drawn)
active: [12] 8.35 µM | [16] 19.5 µM | [13] 53.9 µM | [14] 40.1 µM | [15] 20.6 µM
inactive: [9] | [10] | [11] | [17]

CC1(C)CN=C(NN=C(/C=C/c2ccc(C(F)(F)F)cc2)/C=C/c2ccc(C(F)(F)F)cc2)NC1
inactive: [11] | [16] | [13] | [14] | [17]
active: [9] 8.42 µM | [10] 3.09 µM | [12] 8.29 µM | [15] 16.7 µM

CC(C)(C)N(NC(=O)c1ccc(Cl)cc1)C(=O)c1ccccc1
inactive: [9] | [10] | [11] | [12] | [16] | [13] | [14] | [15] | [17]

c1ccc2c(c1)sc1ccccc12
inactive: [9] | [10] | [11] | [12] | [16] | [13] | [14] | [15] | [17]
